Test results published in the supplement of paper PMC4466140.

The binders below were run against CaNbp2 (assay: SPOT peptide array binding signal intensity (averaged, normalized) (arbitrary units (background-subtracted, floor 0; scale differs between SH3 domains)); higher = stronger binding of the SH3 domain to the peptide).
In short: (§1)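 E. coli BL21(DE3) was used to express GST-fused SH3 domains from four yeast species, which were then purified on glutathione Sepharose. These were incubated at 10 μg/ml in TBS-based blocking buffer overnight at 4°C on cellulose membranes carrying synthetic 15-mer peptides, in which cysteines were replaced by serines. Binding signal is the replicate average of normalized, background-subtracted spot intensity, in arbitrary units that differ between domains.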

Binder | SPOT peptide array binding signal intensity
MAMRPIPPLPTESEY | 628

The binders below were run against CaRvs167 in the same assay as above.
In short: as §1

Binder | SPOT peptide array binding signal intensity
MAMRPIPPLPTESEY | 528

These binders were tested against CaRvs167-3 in the same assay as above.
In short: as §1

Binder | SPOT peptide array binding signal intensity
MAMRPIPPLPTESEY | ≤ 0

What follows are binders tested against CaSho1 in the same assay as above.
In short: as §1

Binder | SPOT peptide array binding signal intensity
MAMRPIPPLPTESEY | 596

Each binder was assayed against CaSla1-D1-D2 in the same assay as above.
In short: as §1

Binder | SPOT peptide array binding signal intensity
MAMRPIPPLPTESEY | 128

The binders below were run against CaSla1-D3 in the same assay as above.
In short: as §1

Binder | SPOT peptide array binding signal intensity
MAMRPIPPLPTESEY | 110

Each binder was assayed against ScAbp1 in the same assay as above.
In short: as §1

Binder | SPOT peptide array binding signal intensity
MAMRPIPPLPTESEY | 4.5

Each binder was assayed against ScBbc1 in the same assay as above.
In short: as §1

Binder | SPOT peptide array binding signal intensity
MAMRPIPPLPTESEY | 2

The binders below were run against ScBem1-D1 in the same assay as above.
In short: as §1

Binder | SPOT peptide array binding signal intensity
MAMRPIPPLPTESEY | ≤ 0

What follows are binders tested against ScBzz1-D1 in the same assay as above.
In short: as §1

Binder | SPOT peptide array binding signal intensity
MAMRPIPPLPTESEY | ≤ 0

The binders below were run against ScBzz1-D2 in the same assay as above.
In short: as §1

Binder | SPOT peptide array binding signal intensity
MAMRPIPPLPTESEY | ≤ 0

Each binder was assayed against ScCyk3 in the same assay as above.
In short: as §1

Binder | SPOT peptide array binding signal intensity
MAMRPIPPLPTESEY | ≤ 0

What follows are binders tested against ScFus1 in the same assay as above.
In short: as §1

Binder | SPOT peptide array binding signal intensity
MAMRPIPPLPTESEY | 106

What follows are binders tested against ScHof1 in the same assay as above.
In short: as §1

Binder | SPOT peptide array binding signal intensity
MAMRPIPPLPTESEY | 304

Each binder was assayed against ScHse1 in the same assay as above.
In short: as §1

Binder | SPOT peptide array binding signal intensity
MAMRPIPPLPTESEY | ≤ 0

These binders were tested against ScLsb1 in the same assay as above.
In short: as §1

Binder | SPOT peptide array binding signal intensity
MAMRPIPPLPTESEY | 106

Each binder was assayed against ScLsb2 in the same assay as above.
In short: as §1

Binder | SPOT peptide array binding signal intensity
MAMRPIPPLPTESEY | 19.5

These binders were tested against ScLsb3 in the same assay as above.
In short: as §1

Binder | SPOT peptide array binding signal intensity
MAMRPIPPLPTESEY | 4040

These binders were tested against ScLsb4 in the same assay as above.
In short: as §1

Binder | SPOT peptide array binding signal intensity
MAMRPIPPLPTESEY | 1070

Each binder was assayed against ScMyo3 in the same assay as above.
In short: as §1

Binder | SPOT peptide array binding signal intensity
MAMRPIPPLPTESEY | 21.5

Each binder was assayed against ScMyo5 in the same assay as above.
In short: as §1

Binder | SPOT peptide array binding signal intensity
MAMRPIPPLPTESEY | 3

These binders were tested against ScNbp2 in the same assay as above.
In short: as §1

Binder | SPOT peptide array binding signal intensity
MAMRPIPPLPTESEY | 172

Each binder was assayed against ScPex13 in the same assay as above.
In short: as §1

Binder | SPOT peptide array binding signal intensity
MAMRPIPPLPTESEY | 1090

These binders were tested against ScRvs167 in the same assay as above.
In short: as §1

Binder | SPOT peptide array binding signal intensity
MAMRPIPPLPTESEY | 821

These binders were tested against ScSho1 in the same assay as above.
In short: as §1

Binder | SPOT peptide array binding signal intensity
MAMRPIPPLPTESEY | 543

What follows are binders tested against ScSla1-D1-D2 in the same assay as above.
In short: as §1

Binder | SPOT peptide array binding signal intensity
MAMRPIPPLPTESEY | 167

What follows are binders tested against ScSla1-D3 in the same assay as above.
In short: as §1

Binder | SPOT peptide array binding signal intensity
MAMRPIPPLPTESEY | 82.2

The binders below were run against SpAbp1-D1 in the same assay as above.
In short: as §1

Binder | SPOT peptide array binding signal intensity
MAMRPIPPLPTESEY | 13

Each binder was assayed against SpBbc1 in the same assay as above.
In short: as §1

Binder | SPOT peptide array binding signal intensity
MAMRPIPPLPTESEY | 4.75

These binders were tested against SpBzz1-D1 in the same assay as above.
In short: as §1

Binder | SPOT peptide array binding signal intensity
MAMRPIPPLPTESEY | 79.5

These binders were tested against SpBzz1-D2 in the same assay as above.
In short: as §1

Binder | SPOT peptide array binding signal intensity
MAMRPIPPLPTESEY | 17

These binders were tested against SpCyk3 in the same assay as above.
In short: as §1

Binder | SPOT peptide array binding signal intensity
MAMRPIPPLPTESEY | 14

What follows are binders tested against SpHof1 in the same assay as above.
In short: as §1

Binder | SPOT peptide array binding signal intensity
MAMRPIPPLPTESEY | 140

Each binder was assayed against SpHof1-2 in the same assay as above.
In short: as §1

Binder | SPOT peptide array binding signal intensity
MAMRPIPPLPTESEY | 110

These binders were tested against SpHof1-3 in the same assay as above.
In short: as §1

Binder | SPOT peptide array binding signal intensity
MAMRPIPPLPTESEY | 26.8

These binders were tested against SpHse1 in the same assay as above.
In short: as §1

Binder | SPOT peptide array binding signal intensity
MAMRPIPPLPTESEY | 66

What follows are binders tested against SpLsb1 in the same assay as above.
In short: as §1

Binder | SPOT peptide array binding signal intensity
MAMRPIPPLPTESEY | 67.8

What follows are binders tested against SpLsb4 in the same assay as above.
In short: as §1

Binder | SPOT peptide array binding signal intensity
MAMRPIPPLPTESEY | 2610

These binders were tested against SpMyo1 in the same assay as above.
In short: as §1

Binder | SPOT peptide array binding signal intensity
MAMRPIPPLPTESEY | 309

The binders below were run against SpNbp2 in the same assay as above.
In short: as §1

Binder | SPOT peptide array binding signal intensity
MAMRPIPPLPTESEY | 42.5

The binders below were run against SpPex13 in the same assay as above.
In short: as §1

Binder | SPOT peptide array binding signal intensity
MAMRPIPPLPTESEY | 72

These binders were tested against SpRvs167 in the same assay as above.
In short: as §1

Binder | SPOT peptide array binding signal intensity
MAMRPIPPLPTESEY | 1130

The binders below were run against SpSla1-D1-D2 in the same assay as above.
In short: as §1

Binder | SPOT peptide array binding signal intensity
MAMRPIPPLPTESEY | 2

What follows are binders tested against SpSla1-D3 in the same assay as above.
In short: as §1

Binder | SPOT peptide array binding signal intensity
MAMRPIPPLPTESEY | 28
